Source: PubChem BioAssay (The Scripps Research Institute Molecular Screening Center)
Hits are enriched below; roughly 2% of the tested compounds scored in any of these assays.
M4 ag – agonists of human muscarinic M4 receptor (CHRM4); AID 624127; activation, % at 3 µM; CHO-K1 hM4/Gqi5, Fluo-8 calcium fluorescence; vehicle 0%, full acetylcholine response 100%; P08173; actives 0.14% (n = 360,000);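 active = activation above the run mean over all test wells plus 3 SD, cut at about 32% in these data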;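 note: peak over basal fluorescence ratio per well then scaled between controls; 0% = DMSO wells and 100% = acetylcholine at EC100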
Target sequence (P08173 whole entry, looked up): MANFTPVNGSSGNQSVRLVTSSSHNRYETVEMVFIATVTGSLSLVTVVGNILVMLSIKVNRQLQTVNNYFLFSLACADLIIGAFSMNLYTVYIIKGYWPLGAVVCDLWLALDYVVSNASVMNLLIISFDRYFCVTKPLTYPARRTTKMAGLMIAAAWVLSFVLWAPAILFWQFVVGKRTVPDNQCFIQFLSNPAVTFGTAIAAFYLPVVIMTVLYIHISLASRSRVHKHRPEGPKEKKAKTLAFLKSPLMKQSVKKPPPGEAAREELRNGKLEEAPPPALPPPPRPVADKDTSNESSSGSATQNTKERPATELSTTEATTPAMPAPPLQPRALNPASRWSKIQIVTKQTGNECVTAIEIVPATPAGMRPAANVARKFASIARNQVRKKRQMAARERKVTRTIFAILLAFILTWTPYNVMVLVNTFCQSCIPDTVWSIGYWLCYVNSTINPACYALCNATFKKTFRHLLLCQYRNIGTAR
CHO-K1 Ca antag – M1 antagonist counterscreen hit in parental CHO-K1 cells. ATP-induced calcium, Fluo-8 fluorescence. inhibition, % at 3 µM. actives 0.6% (n = 360,000);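 active = inhibition above a per-plate cutoff, the plate's mean sample inhibition plus 3 SD, cut at about 24% in these data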;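 note: 0% = DMSO plus EC80 ATP and 100% = DMSO alone without ATP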
CHRM4 antagonist – CHRM4 antagonism in calcium assay | AID 624125 | inhibition, % at 3 µM | actives 0.73% (n = 360,000) | P08173 | CHO-hM4 cells, ACh EC80, Fluo-8 calcium fluorescence;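 active = inhibition above its plate's cutoff, the mean inhibition of sample wells plus 3 SD, cut at about 27% in these data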;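 note: 0% = acetylcholine EC80 with DMSO and 100% = DMSO without agonist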
M1 PAM parental – counter-screen for M1 PAMs: effect in parental CHO-K1 cells; ATP EC20, Fluo-8 calcium fluorescence; 0% at ATP EC20, 100% at ATP max; activation, % at 3 µM; actives 0.02% (n = 360,000); AID 602247;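 active = activation above the run cutoff, the mean activation of all test compounds plus 3 SD, cut at about 40% in these data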;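 note: peak over basal fluorescence ratio in a 140 s read after ATP addition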
CHO-K1 Ca ag – M1 agonist counterscreen hit in parental CHO-K1 cells; AID 602248; activation, % at 3 µM; actives 0.48% (n = 360,000); Fluo-8 calcium fluorescence; scaled to maximal ATP response, vehicle zero; in the data active = activation above about 15%;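 note: untransfected CHO-K1 host cells lacking M1 receptor as counterscreen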
M4 PAM – potentiates acetylcholine response at human M4 receptor; actives 0.4% (n = 360,000); CHO-K1 hM4/Gqi5, Fluo-8 calcium fluorescence, ACh EC20; 0% = ACh EC20, 100% = maximal ACh; P08173; activation, % at 3 µM;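 active = activation above its plate's cutoff, the mean activation of sample wells plus 3 SD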
* = called active by the depositor; ! = not confirmed by another sample.

SMILES	M4 ag	CHO-K1 Ca antag	CHRM4 antagonist	M1 PAM parental	CHO-K1 Ca ag	M4 PAM
COc1ccc(-c2sc3cc4c(cc3c2C#CC2(N)CCCCC2)OCO4)cc1	2	5	19	1	2	-1
Cc1nn(-c2ccccc2)c(N2CCCC2)c1/C=N/NC(=O)c1cc(-c2ccccc2)nc2ccccc12	6	22	6	-3	2	-10
COC(=O)CSc1ccc(S(=O)(=O)N2CCC(C)CC2)cc1[N+](=O)[O-]	1	-10	-11	20	0	25*
CN(C)c1ccc(/C=C/c2ccc3c4ccccc4ccc3[n+]2-c2ccccc2)cc1	18	41*	40*	-13	16*	-22
O=S(=O)(c1ccccc1F)N1CCN(CCc2ccccc2)CC1	-2	-13	101*	6	6	-18
C=CCn1c(=N)n(CC(O)c2ccco2)c2ccccc21 (stereo not drawn)	1	1	14	-4	0	17*
O=C(O)CCC(=O)Nc1ccc(S(=O)(=O)N2CCCC2)cc1	0	25*	10	-7	0	6
Cc1ccc(NC(=S)NCc2ccc(S(N)(=O)=O)cc2)c(C)c1	1	-3	28*	20	0	7
O=c1oc2ccccc2n1CCCCCn1c(=O)oc2ccccc21	2	8	9	16	1	-6
CC1CCN(C(=O)COc2ccc(S(=O)(=O)N3CCCC3)cc2)CC1	2	-22	-1	17	1	2
CC1CC(C)(C)N(C(=O)CN2C(=O)c3ccccc3C2=O)c2ccccc21 (stereo not drawn)	6	-21	-8	6	1	10
COc1ccc(CCNC(=O)CCCN2C(=O)c3ccccc3C2=O)cc1OC	1	-25	10	16	1	3
COc1cc(-c2n[nH]c(=S)n2/N=C/c2cccn2C)cc(OC)c1OC	51*	-1	7	2	22*	-39
CCN1CCN(C2=CC3=CC(=C(C#N)C#N)CCC3CC2)CC1 (stereo not drawn)	270*	78*	58*	-22	366*	-29
Cc1ccc(NC(=O)CSc2nnc(CNC(=O)c3ccco3)n2C)c(C)c1	1	-13	-21	3	0	9
Cc1ccc(NC(=O)c2ccccc2)cc1	-1	-3	10	3	0	-3
NC(=O)C[N+]1(CC#CC(O)(c2ccccc2)c2ccccc2)CCCC1	0	-8	33*	5	0	-18
Cc1ccc(S(=O)(=O)Nc2nc3ccccc3nc2NCc2ccco2)cc1	9	-4	3	-5	5	-9
O=C1CN(CC(=O)Nc2ccc(SC(F)F)cc2)CCN1	0	27*	-27	-16	-1	16
Cn1c(SCc2c(Cl)cccc2Cl)nnc1-c1ccc2nonc2c1	11	1	24	-8	1	26*
CCn1c(SCC(=O)NCc2ccc3c(c2)OCO3)nnc1-c1cccs1	0	-7	4	29	0	7
CC(=O)Nc1ccc(Nc2ncnc3c2cnn3-c2ccc(C)cc2C)cc1	2	26*	11	-6	0	5
CN1CCCC(CC2Oc3ccccc3Sc3ccccc32)C1 (stereo not drawn)	5	-4	73*	4	2	-41
c1ccc2c(SCc3cn4cccnc4n3)ncnc2c1	0	-5	2	4	0	-2
Nc1c(Br)cc2oc(-c3ccccc3)nc2c1Br	0	-9	-7	5	0	20
CCOC(=O)c1c(-c2ccccc2)nnn1-c1nc(OCC)nc(N2CCCCC2)n1	9	54*	7	-1	8	-1
CN(C(=O)CCNC(=O)Cn1cnc2ccccc2c1=O)c1ccc(F)cc1	0	-12	-1	5	1	2
CN1CCN(Cc2nc3ccccc3c(=O)n2Cc2nc(-c3ccc4ccccc4c3)cs2)CC1	5	-7	-2	13	1	22*!
CCOc1ncccc1C(=O)NC(C)CCc1ccccc1 (stereo not drawn)	0	-7	-6	14	19*	4
N=C1N(/N=C/c2ccccc2)C(=Nc2ccccc2)C(=S)N1c1ccccc1	1	5	55*	7	1	-26
